# In PubChem BioAssay (EPA / NIEHS):
# Inconclusive results are not listed. The source made the active and inactive calls. How the source made its calls, unless noted: active means hit-call score of the fitted dose curve at least 0.9, where 1 is the maximum; inactive means score below 0.9.
# Experiments:
# [1] = ATG_TAL_CIS: Attagene CIS-FACTORIAL HepG2 Assay for human TAL Basal Promoter (AID 2282966); conditions: HepG2 Attagene cis-factorial TAL promoter reporter; actives raise or lower the signal;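 further: background control endpoint measuring basal TAL promoter reporter mRNA not a specific factor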
# Procedure, shortened: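 Background-control endpoint: basal TAL promoter reporter transcripts in transiently transfected HepG2, measured 24 h after dosing. Read-out by RT-PCR with fluorescent primer extension and capillary electrophoresis; gain or loss of signal fitted relative to DMSO.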
# [2] = ATG_TGFb_CIS: Attagene CIS-FACTORIAL HepG2 Assay for human Transforming Growth Factor (TGF) (AID 2282967); conditions: HepG2 Attagene CIS TGFb reporter, mRNA transcription; actives raise or lower the signal
# Procedure, shortened: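 HepG2 cells transiently transfected with cis-promoter-driven multiple reporter units measure endogenous TF activity; reporter mRNA quantified at 24 h by RT-PCR, FAM labeling, HpaI digestion and capillary electrophoresis. Bidirectional fit vs DMSO.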
# [3] = ATG_VDRE_CIS: Attagene CIS-FACTORIAL HepG2 Assay for human Vitamin D Receptor Element (VDRE) (AID 2282968); conditions: HepG2 VDRE cis-reporter transcription, actives raise or lower the signal
# Procedure, shortened: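 Readout is VDRE-driven reporter mRNA reflecting endogenous factor activity in human HepG2 cells, sampled 24 h post-dose. Quantification used labelled RT-PCR products separated by capillary electrophoresis; bidirectional analysis relative to DMSO.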
# [4] = target: X-box-binding protein 1 (Homo sapiens) (UniProt P17861); experiment: ATG_Xbp1_CIS: Attagene CIS-FACTORIAL HepG2 Assay for human X-box Binding Protein 1 (XBP1) (AID 2282972); conditions: HepG2 XBP1 cis-element reporter, Attagene multiplex; actives raise or lower the signal
# Chain of X-box-binding protein 1 (Homo sapiens) (P17861 whole entry, looked up, the tested form may be a part): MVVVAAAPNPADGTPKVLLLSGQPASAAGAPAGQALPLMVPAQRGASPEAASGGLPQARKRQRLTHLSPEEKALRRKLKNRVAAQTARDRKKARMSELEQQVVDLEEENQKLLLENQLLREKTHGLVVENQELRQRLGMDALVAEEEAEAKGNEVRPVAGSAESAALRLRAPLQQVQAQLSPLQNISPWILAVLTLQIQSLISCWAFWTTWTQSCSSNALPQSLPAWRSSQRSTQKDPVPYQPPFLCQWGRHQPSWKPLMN
# Procedure, shortened: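 Read-out: fluorescent reporter mRNA fragments resolved by capillary electrophoresis after RT-PCR. Human HepG2 liver cells carried transfected cis-promoter reporter units and were exposed to chemicals for 24 hours. Gain or loss of signal fitted relative to DMSO baseline.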
# [5] = ATG_M_19_TRANS: Attagene TRANS-FACTORIAL HepG2 Assay for M19 Transcription Factor (Internal Marker) (AID 2282974; active means hit-call score of the fitted dose curve at least 0.9, where 1 is the maximum); conditions: HepG2 Attagene TRANS-FACTORIAL M19 internal marker reporter
# Procedure, shortened: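 Background-control readout: after 24 h chemical exposure of transfected HepG2 carrying GAL4-driven reporter units, RNA was reverse-transcribed, amplified, fluorescently labeled and sized by capillary electrophoresis; gain-of-signal fit against DMSO.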
# [6] = ATG_GAL4_TRANS: Attagene TRANS-FACTORIAL HepG2 Assay for GAL4 (Internal Marker) (AID 2282976; active means hit-call score of the fitted dose curve at least 0.9, where 1 is the maximum); conditions: HepG2 Attagene TRANS GAL4 internal marker reporter
# Procedure, shortened: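 In transfected human HepG2 liver cells dosed 24 h, GAL4 reporter mRNA serves as a baseline marker. Detection by RT-PCR with fluorescent capillary electrophoresis, activity fitted upward relative to DMSO.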
# [7] = target: Estrogen-related receptor gamma (Homo sapiens) (UniProt P62508); experiment: ATG_ERRg_TRANS: Attagene TRANS-FACTORIAL HepG2 Assay for human Estrogen-Related Receptor gamma (ERRg) (AID 2282977; active means hit-call score of the fitted dose curve at least 0.9, where 1 is the maximum;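 further: hits increase reporter signal over DMSO so potencies reflect activators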); conditions: HepG2 Attagene TRANS reporter, ERRg transactivation
# Chain of Estrogen-related receptor gamma (Homo sapiens) (P62508 whole entry, looked up, the tested form may be a part): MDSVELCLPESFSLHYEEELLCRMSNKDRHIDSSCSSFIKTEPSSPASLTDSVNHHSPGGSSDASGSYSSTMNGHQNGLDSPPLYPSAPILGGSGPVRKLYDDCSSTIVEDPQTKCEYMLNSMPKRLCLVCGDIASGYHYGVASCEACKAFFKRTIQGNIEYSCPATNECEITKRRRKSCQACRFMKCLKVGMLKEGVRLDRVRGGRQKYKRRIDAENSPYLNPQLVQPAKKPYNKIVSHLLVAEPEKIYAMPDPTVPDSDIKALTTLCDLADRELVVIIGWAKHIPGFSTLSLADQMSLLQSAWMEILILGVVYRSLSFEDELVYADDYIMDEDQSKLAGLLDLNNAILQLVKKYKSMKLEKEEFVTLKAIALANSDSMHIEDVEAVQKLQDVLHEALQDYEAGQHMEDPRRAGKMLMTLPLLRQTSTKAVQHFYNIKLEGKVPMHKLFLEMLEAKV
# Procedure, shortened: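 Exogenous NR-Gal4 chimera activity measured as reporter transcript induction after 24 h in transiently transfected HepG2 cells. RNA reverse-transcribed, PCR-amplified, 6-FAM-labelled and resolved by capillary electrophoresis; increase over DMSO baseline.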
# [8] = target: Steroid hormone receptor ERR1 (Homo sapiens) (UniProt P11474); experiment: ATG_ERRa_TRANS: Attagene TRANS-FACTORIAL HepG2 Assay for human Estrogen-Related Receptor alpha (ERRa) (AID 2282971; active means hit-call score of the fitted dose curve at least 0.9, where 1 is the maximum); conditions: HepG2 Attagene TRANS reporter, ERRa transactivation
# Chain of Steroid hormone receptor ERR1 (Homo sapiens) (P11474 whole entry, looked up, the tested form may be a part): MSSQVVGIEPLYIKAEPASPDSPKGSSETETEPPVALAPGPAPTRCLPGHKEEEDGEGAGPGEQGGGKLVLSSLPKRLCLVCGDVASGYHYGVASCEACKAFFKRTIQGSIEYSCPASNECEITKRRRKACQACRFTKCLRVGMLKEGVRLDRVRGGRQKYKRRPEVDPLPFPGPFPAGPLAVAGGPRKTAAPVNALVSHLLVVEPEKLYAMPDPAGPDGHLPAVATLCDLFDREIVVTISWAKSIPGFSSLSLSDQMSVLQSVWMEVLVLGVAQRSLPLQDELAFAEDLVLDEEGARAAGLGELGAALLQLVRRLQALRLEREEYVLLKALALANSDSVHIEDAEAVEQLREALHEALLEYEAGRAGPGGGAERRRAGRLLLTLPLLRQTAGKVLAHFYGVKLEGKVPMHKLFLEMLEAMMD
# Procedure, shortened: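 Reporter transcripts from ERRa-Gal4 chimera activity measured in transiently transfected human HepG2 cells 24 hours after dosing, using RT-PCR with 6-FAM primer extension, HpaI digestion and capillary electrophoresis; DMSO is baseline.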
# [9] = target: Nuclear receptor subfamily 1 group I member 3 (Homo sapiens) (UniProt Q14994); experiment: ATG_CAR_TRANS: Attagene TRANS-FACTORIAL HepG2 Assay for human Constitutive Androstane Receptor (CAR) (AID 2282969; active means hit-call score of the fitted dose curve at least 0.9, where 1 is the maximum;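 further: activators raise reporter mRNA above DMSO so AC50 marks induction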); conditions: HepG2 Attagene TRANS-FACTORIAL CAR reporter
# Chain of Nuclear receptor subfamily 1 group I member 3 (Homo sapiens) (Q14994 whole entry, looked up, the tested form may be a part): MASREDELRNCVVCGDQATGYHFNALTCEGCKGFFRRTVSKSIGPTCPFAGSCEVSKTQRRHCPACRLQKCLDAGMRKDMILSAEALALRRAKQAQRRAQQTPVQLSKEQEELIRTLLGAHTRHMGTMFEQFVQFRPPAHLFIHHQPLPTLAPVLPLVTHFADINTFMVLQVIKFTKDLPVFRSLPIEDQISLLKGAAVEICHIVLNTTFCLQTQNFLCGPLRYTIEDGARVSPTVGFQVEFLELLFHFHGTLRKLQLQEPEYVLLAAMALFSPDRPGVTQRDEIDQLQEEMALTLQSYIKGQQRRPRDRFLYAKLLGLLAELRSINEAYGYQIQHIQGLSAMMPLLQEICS
# Procedure, shortened: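 Signal is reporter mRNA induction relative to DMSO, measured 24 h after dosing by RT-PCR with fluorescent primer extension and capillary electrophoresis. Human HepG2 liver cells carried transiently transfected chimeric NR-Gal4/GAL4-UAS reporter constructs.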
smiles,measurement,setting,value
O=c1[nH]nnc2ccccc12,outcome,[1],inactive
same,outcome,[2],inactive
same,outcome,[3],inactive
same,outcome,[4],inactive
same,outcome,[5],inactive
CCCOCC(C)O (stereo unspecified),outcome,[1],inactive
same,outcome,[2],inactive
same,outcome,[3],inactive
same,outcome,[4],inactive
same,outcome,[5],inactive
same,outcome,[6],inactive
same,outcome,[7],inactive
O=C(O)Cc1cccc2ccccc12,outcome,[1],inactive
same,outcome,[2],inactive
same,outcome,[3],inactive
same,outcome,[4],inactive
same,outcome,[5],inactive
O=c1cc(-c2ccccc2)oc2cc(O)cc(O)c12,outcome,[1],inactive
same,outcome,[2],inactive
same,outcome,[3],inactive
same,outcome,[4],inactive
same,outcome,[5],inactive
C=C(C)C(=O)NCCCN(C)C,outcome,[1],inactive
same,outcome,[2],inactive
same,outcome,[3],inactive
same,outcome,[4],inactive
same,outcome,[5],inactive
same,outcome,[6],inactive
CCCCNC(=O)NS(=O)(=O)c1ccc(C)cc1,outcome,[1],inactive
same,outcome,[2],inactive
same,outcome,[3],inactive
same,outcome,[4],inactive
same,outcome,[5],inactive
same,outcome,[7],inactive
CCCCCCOC(=O)CCCCC,outcome,[1],inactive
same,outcome,[2],inactive
same,outcome,[3],inactive
same,outcome,[4],inactive
same,outcome,[5],inactive
same,outcome,[6],inactive
O=C=NC1CCC(CC2CCC(N=C=O)CC2)CC1 (stereo unspecified),AC50,[1],26.8 µM (active)
same,AC50,[2],59.2 µM (active)
same,AC50,[3],37.5 µM (active)
same,AC50,[4],85.1 µM (active)
CC[Si](OC(C)=O)(OC(C)=O)OC(C)=O,outcome,[1],inactive
same,outcome,[2],inactive
same,AC50,[3],33.8 µM (active)
same,outcome,[4],inactive
Clc1ccc(Cl)c(Cl)c1Cl,outcome,[1],inactive
same,AC50,[2],19.8 µM (active)
same,outcome,[3],inactive
same,outcome,[4],inactive
same,outcome,[5],inactive
same,outcome,[6],inactive
CC(=O)C(C)=O,outcome,[1],inactive
same,outcome,[2],inactive
same,outcome,[3],inactive
same,outcome,[4],inactive
CCCCOCCOCCOCCOCCO,outcome,[1],inactive
same,outcome,[2],inactive
same,outcome,[3],inactive
same,outcome,[4],inactive
same,outcome,[6],inactive
CC1(C)CCC(C)(C)c2cc(C(=O)Nc3ccc(C(=O)O)cc3)ccc21,outcome,[1],inactive
same,outcome,[2],inactive
same,AC50,[3],27.8 µM (active)
same,outcome,[4],inactive
COc1ccc(O)cc1,outcome,[1],inactive
same,outcome,[2],inactive
same,outcome,[3],inactive
same,outcome,[4],inactive
same,outcome,[5],inactive
same,outcome,[6],inactive
CC(O)C(C)O (stereo unspecified),outcome,[1],inactive
same,outcome,[2],inactive
same,outcome,[3],inactive
same,outcome,[4],inactive
same,outcome,[5],inactive
same,outcome,[6],inactive
CCC(C)(O)CCC=C(C)C (stereo unspecified),outcome,[1],inactive
same,outcome,[2],inactive
same,outcome,[3],inactive
same,outcome,[4],inactive
same,outcome,[5],inactive
CCC(C(=O)NC(N)=O)c1ccccc1 (stereo unspecified),outcome,[1],inactive
same,outcome,[2],inactive
same,outcome,[8],inactive
same,outcome,[4],inactive
same,outcome,[5],inactive
CC(C)[C@H]1CC[C@@H](C)CC1=O,outcome,[1],inactive
same,outcome,[2],inactive
same,outcome,[4],inactive
same,outcome,[5],inactive
same,outcome,[6],inactive
CCCCCCC#CC(=O)OC,outcome,[1],inactive
same,outcome,[2],inactive
same,outcome,[4],inactive
same,outcome,[5],inactive
same,outcome,[7],inactive
C=C(C)C1CCC(C)CC1O (stereo unspecified),outcome,[1],inactive
same,outcome,[2],inactive
same,outcome,[4],inactive
same,outcome,[5],inactive
same,outcome,[6],inactive
CC(C)[C@@H]1CC[C@@H](C)CC1=O,outcome,[1],inactive
same,outcome,[2],inactive
same,outcome,[4],inactive
same,outcome,[5],inactive
C=C(C)[C@@H]1CC[C@@H](C)C[C@@H]1O,outcome,[1],inactive
same,outcome,[2],inactive
same,outcome,[4],inactive
same,outcome,[6],inactive
COc1ccnc(CS(=O)c2nc3cc(OC(F)F)ccc3[nH]2)c1OC (stereo unspecified),outcome,[1],inactive
same,outcome,[2],inactive
same,outcome,[4],inactive
CCCCCCCCCCCCOCCO,outcome,[1],inactive
same,outcome,[2],inactive
same,AC50,[4],55.5 µM (active)
same,outcome,[6],inactive
C[C@H]1C[C@@H]2[C@H]([C@@H](O)C[C@@]3(C)[C@H]2CC[C@]3(O)C(=O)CO)[C@@]2(C)C=CC(=O)C=C12,outcome,[1],inactive
same,outcome,[2],inactive
same,outcome,[4],inactive
Nc1ccc(S(N)(=O)=O)cc1,outcome,[1],inactive
same,outcome,[2],inactive
same,outcome,[9],inactive
same,outcome,[4],inactive
same,outcome,[6],inactive
COc1cc(C)cc(O)c1,outcome,[1],inactive
same,outcome,[2],inactive
same,outcome,[9],inactive
same,outcome,[4],inactive
same,outcome,[5],inactive
same,outcome,[6],inactive
CCCCC[Si](OCC)(OCC)OCC,outcome,[1],inactive
same,outcome,[2],inactive
same,outcome,[4],inactive
same,outcome,[6],inactive
CCCC[n+]1ccccc1,outcome,[1],inactive
same,outcome,[2],inactive
same,outcome,[4],inactive
same,outcome,[5],inactive
CN1Cc2c(N)cccc2C(c2ccccc2)C1 (stereo unspecified),outcome,[1],inactive
same,outcome,[2],inactive
same,outcome,[4],inactive
same,outcome,[5],inactive
same,outcome,[6],inactive
CCO[Si](CCCS)(OCC)OCC,outcome,[1],inactive
same,outcome,[2],inactive
same,outcome,[4],inactive
same,outcome,[5],inactive
same,outcome,[6],inactive
O=C(O)c1cn(C2CC2)c2cc(N3CCNCC3)c(F)cc2c1=O,outcome,[1],inactive
same,outcome,[2],inactive
same,outcome,[4],inactive
same,outcome,[5],inactive
same,outcome,[6],inactive
O=C(O)c1cn(-c2ccc(F)cc2)c2cc(N3CCNCC3)c(F)cc2c1=O,outcome,[1],inactive
same,outcome,[2],inactive
same,outcome,[4],inactive
same,outcome,[5],inactive
same,outcome,[6],inactive
